Source: PubChem BioAssay (EPA / NIEHS)
Records with an inconclusive call do not appear. Activity calls are given as the source filed them. How the source made its calls: active means hit-call score of the fitted dose curve at least 0.9, where 1 is the maximum; inconclusive means response in the unintended direction; inactive means score below 0.9.

biological target: rat Peripheral-type Benzodiazepine Receptor (PBR), Tspo (gene 24230) (UniProt P16257); test: NVS_MP_rPBR: NovaScreen (NVS) Membrane Protein Assay for rat Peripheral-type Benzodiazepine Receptor (PBR) (AID 2283335)
Sequence (P16257 whole entry, looked up): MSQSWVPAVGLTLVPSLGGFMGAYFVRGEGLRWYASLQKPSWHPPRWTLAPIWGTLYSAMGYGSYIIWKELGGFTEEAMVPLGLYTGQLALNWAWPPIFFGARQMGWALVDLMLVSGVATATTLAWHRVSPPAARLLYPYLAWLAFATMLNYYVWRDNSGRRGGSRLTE
Summary of the method: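 Radioligand displacement, rat kidney membrane prep, 1 h exposure, filter-based scintillation read; DMSO baseline, loss-of-signal scored. Primary screen at 25 uM in duplicate, actives followed up in concentration series.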

SMILES | AC50 | outcome
CC1(C)C(C=C(Cl)Cl)C1C(=O)OC(C#N)c1cccc(Oc2ccccc2)c1 (stereo unspecified) | 5.01 µM (active) | 
CCN(CC)c1nc(C)cc(OP(=S)(OC)OC)n1 | 0.467 µM (active) | 
O=C(Nc1ccccc1-c1ccc(Cl)cc1)c1cccnc1Cl |  | inactive
Clc1nc(Cl)nc(Nc2ccccc2Cl)n1 | 1.3 µM (active) | 
N#Cc1c(Cl)cccc1Cl |  | inactive
CCNP(=S)(OC)O/C(C)=C/C(=O)OC(C)C (stereo unspecified) | 11.8 µM (active) | 
CNC(=O)Oc1cccc2ccccc12 | 25 µM (active) | 
OC(c1ccc(Cl)cc1)(c1ccc(Cl)cc1)C(Cl)(Cl)Cl |  | inactive
COCC(C)N(C(=O)CCl)c1c(C)csc1C (stereo unspecified) | 2.95 µM (active) | 
CCOP(=O)(OCC)Oc1nc(Cl)c(Cl)cc1Cl | 1.6 µM (active) | 
COP(=S)(OC)Oc1ccc([N+](=O)[O-])c(C)c1 |  | inactive
CC(C)(C)C(=O)C(Oc1ccc(Cl)cc1)n1cncn1 (stereo unspecified) | 2.37 µM (active) | 
CCCCOCN(C(=O)CCl)c1c(CC)cccc1CC | 1.65 µM (active) | 
CC(C)=CC1C(C(=O)OCc2coc(Cc3ccccc3)c2)C1(C)C (stereo unspecified) |  | inactive
CC(C)Oc1cccc(NC(=O)c2ccccc2C(F)(F)F)c1 | 0.28 µM (active) | 
COCC(=O)N(c1c(C)cccc1C)C(C)C(=O)OC (stereo unspecified) | 25 µM (active) | 
Cc1nc(N(C)C)nc(OC(=O)N(C)C)c1C | 19 µM (active) | 
N#Cc1c[nH]cc1-c1cccc2c1OC(F)(F)O2 |  | inactive
O=C1C2CC=CCC2C(=O)N1SC(Cl)(Cl)Cl (stereo unspecified) |  | inactive
COc1ccc(-c2ccccc2)cc1NNC(=O)OC(C)C | 0.0966 µM (active) | 
COC(=O)N(C(=O)N1CO[C@@]2(C(=O)OC)Cc3cc(Cl)ccc3C2=N1)c1ccc(OC(F)(F)F)cc1 |  | inactive
